Screening data deposited in PubChem BioAssay by National Center for Advancing Translational Sciences (NCATS).
SMN2 splice enh: increases expression of the SMN2 splice variant; HEK293 SMN2-luciferase splicing reporter, luminescence, 30-36 h; AID 1458; Potency, µM (highest dose often 46.1 µM), most hits filed as activators; hit rate 2.8% among 210,000; further: nearly all actives have a fitted effect of over 55% in size
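qHTS luciferase splicing reporter: luminescence rises when SMN2 exon 7 is included in transfected HEK293 cells. Compound exposure lasted 30-36 h at 37C, with 4.5 mM final sodium butyrate as control, followed by a ONE-Glo read.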
Rab9 prom act: activates the Rab9 promoter. Huh7 Rab9 promoter-luciferase reporter, luminescence, 24 h. Potency, µM (titrated, usually from 9.22 µM), hits mostly activators. hit rate 2.8% among 320,000. AID 485297; further: nearly all actives have a fitted effect of over 60% in size
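Measured in stably transfected Huh7 cells bearing a Rab9 promoter–luciferase construct: 24 h compound treatment at 37 °C, followed by luminescence detection.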
ELG1 genotoxic: inducers of genotoxicity in HEK293T ELG1-luciferase cells. HEK293T ELG1-luciferase reporter, luminescence, 16 h. Potency, µM (highest dose often 46 µM), most hits filed as activators. hit rate 1.3% among 330,000; further: nearly all actives have a fitted effect of over 60% in size
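HEK293T cells expressing luciferase-tagged ELG1 were exposed to compound or DMSO vehicle for 16 hr at 37 °C and 5% CO2. Luciferase activity was then measured with ONE-Glo after 30 min at room temperature.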
NPC1 promoter act: activates the NPC1 promoter | hit rate 2.4% among 320,000 | Huh7 NPC1 promoter luciferase reporter, 24 h | AID 485313 | Potency, µM (series often up to 9.22 µM), usual class: activators; further: nearly all actives have a fitted effect of over 60% in size
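NPC1 promoter–luciferase Huh7 cells; 24 h compound; luminescence.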
FLuc counter: inhibits or activates purified firefly luciferase, miR-21 counter-screen | P08659 | purified FLuc, Km substrates, luminescence inhibition | hit rate 6.9% among 360,000 | Potency, µM (highest dose often 57.5 µM), hits mostly inhibitors | AID 588342; further: nearly all actives have a fitted effect of over 55% in size
Target sequence (P08659 whole entry, looked up): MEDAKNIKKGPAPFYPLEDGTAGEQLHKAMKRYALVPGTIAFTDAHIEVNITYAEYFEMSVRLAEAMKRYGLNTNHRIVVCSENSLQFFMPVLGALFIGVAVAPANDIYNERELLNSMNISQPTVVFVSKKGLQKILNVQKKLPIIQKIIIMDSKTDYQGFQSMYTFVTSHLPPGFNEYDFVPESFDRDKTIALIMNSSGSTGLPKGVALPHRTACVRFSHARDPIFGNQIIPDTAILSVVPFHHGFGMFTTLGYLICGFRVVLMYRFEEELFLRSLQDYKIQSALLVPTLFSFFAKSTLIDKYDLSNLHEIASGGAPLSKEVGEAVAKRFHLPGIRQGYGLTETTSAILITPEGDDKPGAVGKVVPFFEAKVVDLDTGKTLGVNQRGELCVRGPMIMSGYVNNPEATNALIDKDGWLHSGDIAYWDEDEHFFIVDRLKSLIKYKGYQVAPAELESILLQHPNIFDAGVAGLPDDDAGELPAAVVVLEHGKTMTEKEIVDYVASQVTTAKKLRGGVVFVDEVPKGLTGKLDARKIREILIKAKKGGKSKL
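Biochemical qHTS of compounds, final roughly 60 µM downward over six points, against 10 nM purified firefly luciferase using Km concentrations of substrates (10 uM D-luciferin, 10 uM ATP) in Tris acetate pH 7.5 buffer; luminescence output.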
Luc counter: Kinase-Glo luciferase inhibition (counter-screen) | hit rate 0.28% among 200,000 | Kinase-Glo luciferase, ATP luminescence, 8 min | Potency, µM (highest dose often 38.3 µM), usual class: inhibitors | Q27757; further: nearly all actives have a fitted effect of over 60% in size
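Kinase-Glo luciferase light output from ATP and luciferin was measured with 10 uM ATP, within the enzyme's linear range. Buffer: 50 mM imidazole pH 7.2, 50 mM KCl, 7 mM MgCl2, 0.01% Tween 20, 0.05% BSA; luminescence read after 8 min at ambient temperature.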
Numbers stand for hits; - = inactive; ? = inconclusive; . = no result given; [ ] = remark or other dose. Rows were chosen to be rich in hits. Some 7.5% of all compounds tested hit in one or more screens of this group. The call rests on the fitted dose curve; in most records, active means well fitted curve in the direction sought with a large enough effect; inconclusive means small, poorly fitted or top-dose-only effect, or another doubt; inactive means no such curve, though single readings can be large; an effect the other way counts as inactive or inconclusive.

SMILES | SMN2 splice enh | Rab9 prom act | ELG1 genotoxic | NPC1 promoter act | FLuc counter | Luc counter
Cc1ccc(NC(CC(=O)c2ccccc2)c2ccc(F)cc2)cc1 (configuration not stated) | - | - | - | - | - | -
CCC(Sc1nnc2c3ccccc3n(CC)c2n1)C(=O)Nc1ccc(NC(C)=O)cc1 (configuration not stated) | - | . | . | . | - | .
O=c1c2ccccc2sc2ccc(Cl)cc12 | - | - | - | - | ? | -
O=C(Nc1ccc(-c2nc3ccccc3o2)cc1)C1CCCO1 (configuration not stated) | 7.9µM | 0.45µM | ? | 0.32µM | 1.3µM | -
COc1ccc(-c2ccc(-c3nnn(CC(C)=O)n3)cc2)cc1 | ? | 1.58µM | - | 2.51µM | ? | -
Cc1cc(C)cc(NC(=O)CN2C(=O)NC(C)(c3ccccc3)C2=O)c1 (configuration not stated) | - | - | - | - | - | -
Cc1ccc(C2(C(=O)N3CCC(n4nc(-c5ccccc5)oc4=O)CC3)CC2)cc1 | . | - | - | - | - | .
O=C(Nc1ccccc1)N1CCCc2ccccc21 | - | - | - | - | - | -
Cc1cc(C(F)(F)F)n2ncc(-c3ccc(F)cc3)c2n1 | - | - | - | - | - | -
COc1cc(NC(=O)c2ccccc2)c(C)cc1NC(=O)CC(CC(=O)O)c1ccccc1 (configuration not stated) | . | - | - | - | 13µM | .
CCN1C(=NCC(C)C)N[C@@H](c2ccccc2)[C@H](C(=O)OC)[C@H]1C | . | - | . | - | - | .
COc1ccccc1N(C)S(=O)(=O)c1ccc(C)c(C(=O)N2CCCCCC2)c1 | . | - | - | - | - | .
CCc1ccc2oc(-c3ccc(C)c(NC(=O)Cc4ccccc4)c3)nc2c1 | - | . | . | . | 4.8µM | .
CCCC(=O)NCC(c1ccc2c(c1)OCO2)N1CCOCC1 (configuration not stated) | . | . | . | . | - | .
CCc1ccc2c(Cl)c(C(=O)N/N=C/c3c[nH]c4ccccc34)sc2c1 | - | - | - | - | 19µM | -
COc1ccc(-n2nnc3c(SCC(=O)NCC4CCCO4)ncnc32)cc1 (configuration not stated) | - | - | - | - | 10.7µM | -
CCOc1ccc(-n2c(C)cc(/C=C3/C(=N)N4C(=NC3=O)SN=C4S(C)(=O)=O)c2C)cc1 | - | - | - | - | 17µM | -
O=C(Nc1cccs1)Nc1cc(C(F)(F)F)ccc1Cl | - | . | . | . | ? | .
CC(C)COc1ccc(C(=O)Nc2ccc([N+](=O)[O-])cc2)cc1 | - | - | - | - | - | -
Cc1ccc(N=Nc2c(N)[nH]n3c(=O)cc(C)nc23)cc1 | - | - | - | - | 16.9µM | -
CC(NC(=O)c1csc2ccccc12)C1CCCO1 (configuration not stated) | - | - | ? | - | - | -
Cc1ccc(-c2nc3ccccc3n3nnnc23)cc1 | 13µM | - | ? | - | - | -
CC1=NOC(=O)/C1=C\c1ccc(-c2ccc(Cl)c(C(=O)O)c2)o1 | - | - | - | - | 19µM | -
COc1ccc(-c2ccc(SCC(=O)c3ccc(F)cc3)nn2)cc1OC | - | - | - | - | 13.5µM | -
C=CCOc1c(Br)cc(/C=C2/NC(=S)N(C(C)=O)C2=O)cc1OC | - | - | - | - | 1.5µM | -
SMILES | SMN2 splice enh | Rab9 prom act | ELG1 genotoxic | NPC1 promoter act | FLuc counter | Luc counter
CCOc1ccc2nc(NC(=O)C3CCCO3)sc2c1 (configuration not stated) | . | - | - | - | - | -
N#Cc1ccc(OCc2ccc(C(=O)O)o2)cc1 | . | - | - | - | ? | .
COc1ccccc1C(=O)Nc1ccc2c(c1)nc(CCNC(=O)c1ccco1)n2C | . | - | - | - | ? | .
CCN1C/C(=C/c2ccc(OC)c(O)c2)C(=O)/C(=C/c2ccc(OC)c(O)c2)C1 | - | - | - | - | - | -
O=C(c1cc(-c2ccc(O)cc2)on1)N1CCCC1 | . | 0.4µM | 4.6µM | 0.45µM | 6µM | .
O=C(/C=C/Nc1cccc(C(F)(F)F)c1)c1ccc(Oc2ncccn2)cc1 | - | ? | - | ? | 12µM | -
CCn1c(SCC(=O)c2ccc3c(c2)OCCO3)nnc1-c1ccco1 | - | - | - | - | 8.5µM | -
FC(F)(F)c1cccc(-c2nn[nH]n2)c1 | - | - | - | - | ? | -
O=C(NCC1CCCN(C(=O)c2cscn2)C1)c1ccccc1Cl (configuration not stated) | . | - | - | - | ? | -
CCCN1C(=O)c2oc3cc(C)cc(C)c3c(=O)c2C1c1ccc(F)cc1 (configuration not stated) | - | . | . | . | - | .
Cc1c(/C(O)=C2\C(=O)C(=O)N(CCN(C)C)C2c2cccs2)cnn1-c1ccccc1 (configuration not stated) | - | 4.5µM | - | 2.5µM | ? | -
O=C(Cc1ccccc1)Nc1ccc2c(c1)OC1(CCCC1)O2 | . | 2.51µM | ? | 2.51µM | 4.78µM | .
CCOC(=O)c1ccc2nc(NC(=O)C(C)C)sc2c1 | 11.2µM | 3.55µM | ? | 1.12µM | 9.53µM | -
O=c1[nH]c(/C=C/c2cccc3ccccc23)nc2ccccc12 | - | ? | - | - | - | -
COc1cccc(OC)c1C(=O)Nc1cccc2c1CCCC2 | . | - | - | - | - | .
CCc1c(C)nc2cc(-c3ccc(Cl)cc3)[nH]n2c1=O | . | ? | ? | 4µM | 8.5µM | .
COc1cc([N+](=O)[O-])ccc1NC(=O)CCCOc1cc(C)ccc1C | - | - | - | - | - | -
CC1CN(CC(=O)Nc2nc3ccccc3s2)CC(C)O1 (configuration not stated) | . | - | - | - | - | .
CCc1nn2c(=O)cc(CSCC(=O)Nc3ccccc3F)nc2s1 | . | - | - | - | - | .
COc1ccccc1NC(=O)c1cc2ccc(O)cc2o/c1=N\O | - | - | - | - | 5.4µM | -
CCc1c(C)sc(NC(=O)c2cc(C)no2)c1C#N | - | - | - | - | 13.5µM | -
COc1ccc(C(=O)Nc2nnc(S(=O)(=O)N3CCCCCC3)s2)cc1OC | . | - | - | - | ? | .
Cc1cccc(C(C)C)c1NC(=O)C1CCCN1S(=O)(=O)c1cccc2nsnc12 (configuration not stated) | - | . | . | . | - | .
COc1ccccc1-c1nc2ccccc2nc1-c1ccccc1OC | - | - | - | - | - | -
CC(=O)Oc1ccc(/C=C2/CCc3ccccc3C2=O)cc1 | . | - | ? | - | 0.601µM | .
Nc1[nH]c(=O)[nH]c(=O)c1N=Nc1ccccc1Cl | . | - | -[9.26 µM] | - | ? | .
CNC(=O)c1c(NC(=O)c2cccc(C)c2)sc2c1CCC2 | . | ? | ? | ? | 21.3µM | .
O=C(NCCSc1ccccc1)c1cncc(Br)c1 | ? | ? | 15µM | ? | 21µM | -
CCN(CCN1CCCC1)C(=O)c1cc(COc2ccccc2SC)on1 | . | - | - | - | - | .
O=C(N/N=C/c1sc2ccccc2c1O)c1cccc2ccccc12 | - | - | - | - | 17µM | -
